# The supplement of paper PMC6555819
# Tests used:
# Assay in all cases: PBM binding z-score (relative to random genomic background probes); higher = stronger binding; sequences stand for … in GC…GCGATTGACAGCGTAGAATGAAGG
# [1] = test system: FXR:RXRa (NR concentration 270 nM, RXRa partner concentration 90 nM)
# Outline: (§1)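 Regression normalization was applied to scanned fluorescence from custom Agilent 4×180K protein-binding microarrays. Before scanning, arrays were incubated 1 h with ligand-free nuclear receptor dimers, and binding was detected with antibodies against each partner (one per run). Binding z-scores use the random background probes as reference.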
# [2] = test system: LXRa:RXRa (NR concentration 270 nM, RXRa partner concentration 90 nM)
# Outline: as §1
# [3] = test system: LXRa homodimer (NR concentration 270 nM)
# Outline: as §1
# [4] = test system: LXRb:RXRa (NR concentration 270 nM, RXRa partner concentration 90 nM)
# Outline: as §1
# [5] = test system: LXRb homodimer (NR concentration 270 nM)
# Outline: as §1
# [6] = test system: PPARa:RXRa (NR concentration 270 nM, RXRa partner concentration 90 nM)
# Outline: as §1
# [7] = test system: PPARg:RXRa (NR concentration 180 nM, RXRa partner concentration 90 nM)
# Outline: as §1
# [8] = test system: PPARg:RXRa 270nM:90nM, anti-RXR (NR concentration 270 nM, RXRa partner concentration 90 nM)
# Outline: as §1
# [9] = test system: PPARg:RXRa 30nM:10nM, anti-RXR (NR concentration 30 nM, RXRa partner concentration 10 nM)
# Outline: as §1
# [10] = test system: PPARg:RXRa 90nM:30nM, anti-RXR (NR concentration 90 nM, RXRa partner concentration 30 nM)
# Outline: as §1
# [11] = test system: PPARg:RXRa DBDmut IVT, anti-RXR (DBD mutation: RXRa K156A/R161A, NR concentration 270 nM, RXRa partner concentration 90 nM)
# Outline: as §1
# [12] = test system: PPARg:RXRa IVT, anti-PPARg (NR concentration 270 nM, RXRa partner concentration 90 nM)
# Outline: as §1
# [13] = test system: PPARg DBDmut:RXRa IVT, anti-PPARg (DBD mutation: PPARg1 K132A/R137A, NR concentration 270 nM, RXRa partner concentration 90 nM)
# Outline: as §1
# [14] = test system: PPARg DBDmut IVT, anti-PPARg (DBD mutation: PPARg1 K132A/R137A, NR concentration 270 nM)
# Outline: as §1
# [15] = test system: PPARg homodimer (NR concentration 180 nM)
# Outline: as §1
# [16] = test system: PXR:RXRa (NR concentration 270 nM, RXRa partner concentration 90 nM)
# Outline: as §1
# [17] = test system: PXR homodimer (NR concentration 270 nM)
# Outline: as §1
# [18] = test system: RARa:RXR (NR concentration 270 nM, RXRa partner concentration 90 nM)
# Outline: as §1
# [19] = test system: RARa homodimer (NR concentration 270 nM)
# Outline: as §1
# [20] = test system: RARb:RXRa (NR concentration 270 nM, RXRa partner concentration 90 nM)
# Outline: as §1
Sequence,PBM binding z-score [1],PBM binding z-score [2],PBM binding z-score [3],PBM binding z-score [4],PBM binding z-score [5],PBM binding z-score [6],PBM binding z-score [7],PBM binding z-score [8],PBM binding z-score [9],PBM binding z-score [10],PBM binding z-score [11],PBM binding z-score [12],PBM binding z-score [13],PBM binding z-score [14],PBM binding z-score [15],PBM binding z-score [16],PBM binding z-score [17],PBM binding z-score [18],PBM binding z-score [19],PBM binding z-score [20]
CAAACTAGGTCGAAGGTCAAAGTCGAGCCAACCA,5.22,4.73,2.22,4.63,0.602,6.98,12.4,10.2,10.9,12.7,6.36,7.65,2.75,1.51,3.56,4.98,1.03,6.95,1.29,4.16
AGAACGAGGGCAATGAGTTGATATCACGGGTGGC,0.383,0.334,-0.363,-0.00546,-0.245,1.52,1.86,1.07,0.219,0.833,3.27,2.39,0.947,-0.37,0.0848,1.68,4.4,0.557,-0.0418,1.95
CAAACTAGGTAAAAGGTCAAAGTCGAGCCAACCA,6.21,6.09,4.59,5.87,2.23,6.92,12.1,10.2,11,11.4,7.05,7.46,2.77,1.52,3.65,5.33,1.53,6.52,2.55,4.87
CGAACTAGGTCATCCAGGACAGCGAATACATTGA,4.51,2.55,0.58,2.07,-0.199,4.82,7.57,6.41,4.29,5.78,8.26,8.15,1.97,1.48,1.78,1.78,1.09,2.33,-0.0811,3.81
GCTCGGAGGACATGGTCAGAGCTTTGTCCGTAGA,-0.823,-0.697,-0.873,-1.01,-1.56,-0.666,-0.763,-0.775,-1.35,-1.09,-0.304,-0.659,-2.23,-2.05,-2.26,-0.77,-0.911,-0.833,-1.56,0.679
TCTTTTAGATCAACAGGAGGTTAAGAAAGATCGA,1.27,1.43,0.248,1.57,0.898,1.55,0.2,2.27,3.57,3.17,2.11,0.854,1.33,1.69,0.914,1.3,0.393,1.6,0.513,0.952
CGTCAAAGTTCAACTAAGGTAATGTAAAGCACGC,7.02,6.36,3.99,4.15,2.17,5.15,5,5.65,2.56,4.42,0.526,2.28,0.986,1.3,3.39,5.58,3.59,4.17,1.99,5.18
TCTTGTAGATGAACAGGAGGTTAAGAAAGATCGA,0.551,0.82,-0.0533,0.712,-0.35,0.923,0.119,1.32,2.89,2.02,1.53,0.277,0.804,0.789,0.0799,0.598,-0.154,0.883,0.212,0.279
TGAATGAGGTTAAAGCTCAGGGAACGTGGCGTCG,2.94,1.92,-0.466,0.894,-0.222,3.6,2.86,4,2.09,3.82,2.25,2.59,-0.0715,0.871,0.0932,1.07,-0.806,1.84,-0.696,1.78
AGCATGAGGTTACCAAAGATCAGGGAAACGCTTG,1.94,6.48,0.0616,3.13,-0.682,2.77,1.41,1.4,0.579,1.07,0.803,0.996,0.0724,-0.827,0.663,1.38,0.241,2.44,-0.672,2.07
CCGACTGGGGCAGATAGGTTACCATACCATCCGG,-0.431,-0.25,0.171,-0.154,-1.16,0.179,0.914,0.44,-0.164,-0.0542,1.48,1.4,-1.44,-0.883,0.00162,-0.407,-0.499,0.117,-0.193,0.804
CGAACTAGGTCAGAACAGGTCAGTGAAGGATGAT,2.92,2.65,0.47,1.69,-0.091,3.73,5.27,4.8,1.67,4.11,7.05,7.16,1.14,1.73,1.66,3.32,0.18,2.3,0.424,3.57
GATACAGGGTCAAGGCCCGAGTACGCGTATTGAT,6.52,4.01,-0.361,3.39,-0.411,5.39,5.65,5.62,2.48,4.12,2.09,3.66,0.597,-0.396,1.27,3.48,0.163,4.6,0.3,4.31
CCTCGGAGGACAACAGGCGGTCAGAGCTGCCAGA,-0.211,-0.0211,0.394,-0.76,-1.15,-0.468,-0.327,-0.898,-0.775,-1.03,-0.178,-0.851,-1.43,-1.37,-0.158,-0.464,-0.435,-0.312,-0.034,1.61
CGAACTAGGTCATCAAGGACAGTGAATACATTGA,3.45,2.23,0.477,1.76,-0.245,4.53,7.15,6.3,3.43,5.6,8.23,8.64,1.85,1.55,1.45,2,1.45,2.13,0.127,3.88
ACCTCTAGGTAACCAAGTTCAGTGAATGCCGAAC,0.335,0.537,0.553,0.37,-0.0596,0.625,0.296,0.581,-0.247,0.404,3.87,2.09,0.112,0.237,-0.00896,1.65,1.47,0.453,-0.355,0.936
